Measurements from the supplement of paper PMC11219838.

The compounds below were run on Caenorhabditis elegans dauer (daf-2(e1370)) (assay: proportion of mobile C. elegans dauer larvae relative to DMSO control (fraction of DMSO control); higher = more viable, less nematicidal, active = 0.63 or less; extreme values may be limits of the assay). Settings: 60 µM; 5 days; temperature: 20 °C.
Procedure: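 DODA library (846 commercial 1,3,4- and 1,2,4-oxadiazole compounds plus commercial nematicide controls) screened at a single dose of 60 µM (0.6% DMSO) in 96-well plates, two biological replicates. Read-outs: C. elegans N2 L1 survival/reproduction score at day 6, 20 °C (0: 0-10 worms, 1: 11-20, 2: 21-50, 3: >50, 4: overgrown/starved). C. elegans daf-2 dauer, D. dipsaci and M. hapla J2 mobility at day 5, 20 °C, and P. penetrans mobility at day 5, 20 °C, each relative to DMSO controls. M. hapla egg hatching at day 12, 25 °C, relative to the mean of 8 DMSO wells on the same plate.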

| SMILES | proportion of mobile C. elegans dauer larvae |
| --- | --- |
| CCOc1nc(-c2ccc(C)cc2)ccc1-c1noc(-c2ccc(F)cc2)n1 | 1 (inactive) |
| Clc1ccc(-c2noc(COc3ccc4c(c3)OCO4)n2)cc1 | 1 (inactive) |
| COc1ccc(-c2noc(COc3ccccc3C)n2)cc1 | 1 (inactive) |
| Cc1cccc(OC(C)c2nc(-c3ccncc3)no2)c1 (stereo not given) | 0.85 (inactive) |
| CC(C)(Oc1ccc(Cl)cc1)c1nc(-c2ccncc2)no1 | 1 (inactive) |
| Brc1cccc(-c2nc(-c3cccnc3)no2)c1 | 1 (inactive) |
| Cc1ccc(-c2noc(-c3ccc4c(c3)OCCO4)n2)cc1 | 0.615 (active) |
| COc1cccc(-c2noc(COc3ccc(Cl)cc3)n2)c1 | 1 (inactive) |
| COc1cccc(-c2nc(-c3ccc(Cl)cc3)no2)c1 | 1 (inactive) |
| CCOc1ccc(-c2nc(-c3ccc(C)cc3)no2)cc1 | 0.5 (active) |
| Cc1ccc(-c2nc(-c3ccccc3)no2)cc1 | 1 (inactive) |
| Fc1ccc(OCc2nc(-c3ccc(Cl)cc3)no2)cc1 | 1 (inactive) |
| CCOC(=O)c1c(NC(=O)CSc2nnc(-c3ccccc3OCC)o2)sc(C(C)=O)c1C | 1 (inactive) |
| CCCC(=O)Nc1ccccc1-c1nc(-c2ccccn2)no1 | 1 (inactive) |
| CCOC(=O)c1c(NC(=O)CSc2nnc(-c3ccc(Cl)cc3)o2)sc(C)c1C | 1 (inactive) |
| COc1nc(C)ccc1-c1noc(-c2ccccc2Br)n1 | 1 (inactive) |
| CCc1ccc(C(=O)Nc2ccccc2-c2nc(-c3cccnc3)no2)cc1 | 1 (inactive) |
| COc1ccccc1-c1nnc(SCc2ccc(C#N)cc2)o1 | 1 (inactive) |
| Cc1cc(Br)ccc1OCc1nc(-c2cccnc2)no1 | 1 (inactive) |
| O=C(CSc1nnc(-c2ccccc2)o1)Nc1ccc(Br)cc1F | 1 (inactive) |

| SMILES | proportion of mobile C. elegans dauer larvae |
| --- | --- |
| CCCC(=O)Nc1ccccc1-c1nc(-c2cccnc2)no1 | 1 (inactive) |
| C(=C\c1ccccc1)/CSc1nnc(-c2ccncc2)o1 | 1 (inactive) |
| COc1cccc(-c2noc(-c3c(F)cccc3F)n2)c1 | 1 (inactive) |
| COc1nc(-c2ccc(C)cc2)ccc1-c1noc(-c2cccc(C)c2)n1 | 1 (inactive) |
| COc1ccccc1-c1noc(-c2ccccc2C)n1 | 1 (inactive) |
| Clc1ccc(OCc2nc(-c3ccccc3)no2)c(Br)c1 | 1 (inactive) |
| O=C(CSc1nnc(-c2ccco2)o1)Nc1cc(Cl)ccc1Cl | 1 (inactive) |
| Cc1ccc(-c2noc(-c3ccc(C)cc3C)n2)cc1 | 1 (inactive) |
| COc1ccc(-c2noc(-c3ccc(Br)cc3)n2)cc1 | 1 (inactive) |
| COc1ccc(-c2noc(COc3ccc4c(c3)CCCC4)n2)cc1 | 1 (inactive) |
| Cc1nnc(CSc2nnc(-c3ccc(Cl)cc3)o2)o1 | 1 (inactive) |
| O=C(Nc1ccccc1-c1nc(-c2cccnc2)no1)c1ccccc1Cl | 1 (inactive) |
| O=C(Nc1ccc(-c2noc(COc3ccccc3Cl)n2)cc1)c1ccccn1 | 1 (inactive) |
| Cc1ccc(-c2nnc(SCC(=O)Nc3c(C)cc(C)cc3C)o2)cc1 | 1 (inactive) |
| Cc1ccc(-c2nc(-c3ccc(C(F)(F)F)cc3)no2)cc1 | 0.5 (active) |
| COc1ccc(-c2noc(COc3ccc(Br)c(C)c3)n2)cc1 | 1 (inactive) |
| COc1cccc(-c2nnc(SCc3ccccc3)o2)c1 | 1 (inactive) |
| Cc1ccc(-c2noc(CSc3nc(C)cc(C)n3)n2)cc1 | 1 (inactive) |
| Ic1ccc(CSc2nnc(-c3ccccc3)o2)cc1 | 1 (inactive) |
| COc1ccc(-c2noc(COc3ccc(C)c(C)c3)n2)cc1 | 1 (inactive) |
